Screening data deposited in PubChem by NMMLSC.
Bead autofluor = compound fluorescence in toxin protease inhibitor counterscreen. compound autofluorescence counterscreen, microsphere flow cytometry; stronger effect = higher value. fluorescence intensity (no concentration beside the values). 360,000 tested, 3.1% active; in the data active = fluorescence intensity above about 16000; inconclusive = no clear call, values can overlap the other calls
BoNT A protease = blocks Botulinum neurotoxin A light chain protease; multiplex microsphere protease substrate cleavage, flow cytometry; 360,000 tested, 0.17% active; inhibition, % at 10 µM; AID 588499; note: plate controls were buffer without enzyme for full effect and enzyme alone for no effect
Anthrax LF prot = blocks Bacillus anthracis lethal factor protease; P15917; 360,000 tested, 0.12% active; AID 588501; inhibition, % at 10 µM; multiplex microsphere protease cleavage assay, LF; note: plate controls were buffer without enzyme for full effect and enzyme alone for no effect
Target sequence (P15917 whole entry, looked up): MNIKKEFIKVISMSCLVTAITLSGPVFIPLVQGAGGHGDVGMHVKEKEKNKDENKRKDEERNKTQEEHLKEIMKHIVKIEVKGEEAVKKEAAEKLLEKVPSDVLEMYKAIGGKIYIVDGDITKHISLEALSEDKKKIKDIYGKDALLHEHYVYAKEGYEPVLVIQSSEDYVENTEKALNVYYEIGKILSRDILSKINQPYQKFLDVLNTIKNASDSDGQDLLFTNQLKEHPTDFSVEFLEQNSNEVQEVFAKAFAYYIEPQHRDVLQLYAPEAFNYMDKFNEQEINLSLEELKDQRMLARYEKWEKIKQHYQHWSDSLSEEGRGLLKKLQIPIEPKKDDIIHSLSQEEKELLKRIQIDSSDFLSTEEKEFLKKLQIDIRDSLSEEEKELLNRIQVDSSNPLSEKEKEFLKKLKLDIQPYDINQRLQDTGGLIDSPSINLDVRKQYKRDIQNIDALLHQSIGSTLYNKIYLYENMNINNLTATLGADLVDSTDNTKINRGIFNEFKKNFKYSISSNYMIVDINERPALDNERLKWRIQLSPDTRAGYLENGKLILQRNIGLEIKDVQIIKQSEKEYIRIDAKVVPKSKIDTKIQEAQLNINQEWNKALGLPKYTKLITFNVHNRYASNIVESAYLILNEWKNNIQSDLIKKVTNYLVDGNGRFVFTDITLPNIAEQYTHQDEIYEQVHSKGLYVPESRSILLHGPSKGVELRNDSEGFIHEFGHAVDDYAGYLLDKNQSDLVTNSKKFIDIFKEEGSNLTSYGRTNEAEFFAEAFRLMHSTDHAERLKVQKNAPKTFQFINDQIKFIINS
BoNT-F LC inh = inhibitors of Botulinum neurotoxin F light chain protease; Multiplex microsphere protease cleavage assay, flow cytometry; inhibition, % at 10 µM; 360,000 tested, 0.22% active; AID 588497; in the data active = inhibition above about 35%, passing the limit was not always enough; inconclusive = no clear call, values can overlap the other calls; note: plate controls were buffer without enzyme for full effect and enzyme alone for no effect
Numbers without * were called inactive; ? = inconclusive; ! = repeats disagree. A selection: hits, their analogues and other compounds. The true share with any hit is near 3.5%. Cut-off read from the data, not from the text of the source, unless noted: active = inhibition above about 30%; inconclusive = no clear call, values can overlap the other calls; inactive = below that.

SMILES | Bead autofluor | BoNT A protease | Anthrax LF prot | BoNT-F LC inh
Cc1ccc(C2NC(=O)c3ccccc3N2)c(C)c1 (stereo not drawn) | 3842 | 0 | 3 | -6
CCCn1c(Nc2nc3ccccc3n2C)nc2ccccc21 | 10831 | 3 | 0 | 28
Cc1ccc(NC(=O)NC2(C(=O)NCc3ccco3)CCCCC2)cc1 | 5672 | 1 | 5 | -4
CCn1cc(C(=O)NCc2ccco2)c(=O)c2cc(S(=O)(=O)N3CC(C)CC(C)C3)ccc21 (stereo not drawn) | 19725* | 0 | 1 | 0
COC(=O)c1ccc(Cn2c(C)c(C(=O)NCc3ccco3)sc2=O)o1 | 3844 | 0 | 0 | 4
CCCn1ncc(OC)c(Cl)c1=O | 21990* | 3 | -11 | 2
CCCCCN1C(=O)/C(=C/c2c(N3CCc4ccccc4C3)nc3ccccn3c2=O)SC1=S | 21934* | 25 | -1 | -23
CCn1c(=O)c2ccccc2n2c(SCC(=O)NCc3cccs3)nnc12 | 23072* | -2 | -1 | -4
COc1ccc(NC(=O)CCc2ccccc2)cc1NC(=O)c1ccco1 | 19700* | -1 | -3 | -4
Cc1cccc(OCC(=O)Nc2cccc(C(=O)Nc3ccccc3C(=O)O)c2)c1 | 1922 | 0 | -2 | -6
C[C@@H]1CCC2[C@](C)(CO)[C@@H](O)CC[C@]2(C)[C@@]12CC[C@@](CO)(CC(=O)O)O2 (stereo partly drawn) | 3563 | 0 | -15 | -15
CSc1ccc(C(=O)NCC(c2ccco2)N(C)C)cc1[N+](=O)[O-] (stereo not drawn) | 6053 | 0 | -1 | -1
CCn1c(=O)n(CC(=O)N2CC(C)CC(C)C2)c(=O)c2ccccc21 (stereo not drawn) | 20034* | 0 | -3 | 0
CCOc1ccc(Nc2nc(NCCN3CCOCC3)nc(OC)n2)cc1 | 22883* | ? | -3 | 0
COc1cc(Cl)c(C)cc1NC(=O)c1ccccc1NC(=O)CN1CCN(C(C)=O)CC1 | 3677 | 0 | -5 | 8
CCN1/C(=N\N)c2cccc3cccc1c23 | 3325 | 39* | -10 | -55
CCN(CC)C(=O)COc1ccc(S(=O)(=O)N2CCOCC2)cc1 | 16440* | 0 | 0 | 3
Cc1ccc(NS(=O)(=O)c2c(C)ccc3nsnc23)c([N+](=O)[O-])c1 | 3720 | 3 | 1 | ?
Cc1cc(C)c(-c2cc(C(F)(F)F)no2)c(=O)[nH]1 | 17034* | ? | 0 | -5
CCC(=O)Nc1c(-c2cccs2)c(=O)c2ccccc2n1C | 4280 | 1 | -4 | 2
CCCCc1ccc(-c2csc(/C(C#N)=C/c3ccco3)n2)cc1 | 2816 | 0 | -6 | -15
O=C(NC1CCCC1)c1cnn2c(C(F)(F)F)cc(-c3ccco3)nc12 | 20185* | 2 | -1 | 2
CC1CCCC(N2CCN(C(=O)c3cccc(F)c3)CC2)C1 (stereo not drawn) | 8146 | -1 | -4 | -5
COc1cccc(-c2nn3c(-c4cccc(C)c4)nnc3s2)c1 | 17527* | -4 | -4 | -7
O=C(O)c1cccc(Nc2nc(N3CCOCC3)nc(N3CCOCC3)n2)c1 | 22856* | -6 | 0 | -9
SMILES | Bead autofluor | BoNT A protease | Anthrax LF prot | BoNT-F LC inh
C=CCNC(=O)CCCc1ccccc1 | 23759* | 0 | -1 | -2
N#C/C(=C\c1cccc(O)c1)C(=O)N1CCCCC1 | 4481 | -2 | 7 | 47*
CCNc1nc(NC(C)C)nc(NS(=O)(=O)c2ccc(Cl)cc2)n1 | 22725* | 1 | -1 | -1
Cc1nc(NC(=O)c2ccccc2)sc1-c1cc(C(=O)O)nn1Cc1ccccc1 | 3511 | 0 | -2 | 2
Cc1ccc2[nH]c3c(=O)n(CCCN4CCOCC4)cnc3c2c1 | 4004 | 0 | 0 | 3
COCCn1c(SCC(=O)Nc2cccc(C(=O)OC)c2)nc2ccccc2c1=O | 16194* | 1 | -2 | -1
CC(=O)N1CCC(=NNC(=O)c2cccs2)CC1 | 7668 | 0 | 0 | -5
COc1ccc(NC(=O)c2ccco2)c(OC)c1 | 2846 | 0 | 2 | 5
CCc1cc(C(=O)NNC(=S)NCc2ccccc2)cs1 | 11564 | 0 | -1 | 1
COc1ccccc1C(CNC(=O)C1CC(=O)N(Cc2ccccc2)C1)N1CCCC1 (stereo not drawn) | 12905 | -2 | 12 | 8
CCn1c(SC(C)C(=O)NC2CCCC2)nc2cc(S(N)(=O)=O)ccc21 (stereo not drawn) | 2957 | 0 | -3 | -12
CCOc1cccc(C(=O)Nc2ccccc2C(=O)N2CCOCC2)c1 | 5207 | -3 | -1 | -9
O=C(Cn1cnc2ccccc2c1=O)OCCCCN1C(=O)c2ccccc2C1=O | 23990* | -2 | -4 | -5
CCC1(C)Cc2ccccc2-c2nc3n(c(=O)c21)CCCCC3 (stereo not drawn) | 21213* | -1 | -4 | -2
